Experimental data reported in ChEMBL document CHEMBL4513216, “Probing the Open Global Health Chemical Diversity Library for Multistage-Active Starting Points for Next-Generation Antimalarials” (ACS Infect Dis, 2020).
In all, about 65,000 compounds went through this assay and about 2,100 (3.2%) showed an effect of 50% or more. The median lay at about -52%. Only a selection was taken, and strong results are over-represented in it overall.

These compounds were tested on Plasmodium falciparum (assay: Screen against P. falciparum Asexual Blood Stage (ABS), at 5uM). Conditions: tested at 5 uM.
Type: functional, Dd2

SMILES | INHIBITION [%]
c1ccc(COC[C@@H]2CCC[C@@]23CNCCO3)nc1 | 48.6
CO[C@H]1CCN(S(=O)(=O)c2cccnc2)[C@@H]2CN(CC3CC3)C[C@H]12 | 31
O=C1CN(C(=O)c2ccc(F)cc2)CC(O)CN1Cc1cccs1 (stereo unspecified) | 88.8
Cc1ncsc1CN1C[C@@H](OCc2ccccn2)[C@H]2OCCC[C@H]21 | -244
O=C(c1ccc(Cn2ccccc2=O)o1)N1CCC2(CC1)OCCO2 | 1.12
Cc1ccc2c(n1)N(C)CCN(Cc1cnn(C)c1)C2 | -35.9
Cc1nc(CN2CCC3(C2)CN(C(=O)c2conc2C)C3)cs1 | -65.1
CCN(C)c1nccc(N2CCN[C@H]3CS(=O)(=O)C[C@H]32)n1 | -58.4
CCC(O)CN1CCN(C(=O)Cc2ccc(C)nc2)CC1 (stereo unspecified) | 36.3
Cc1nc(CO[C@@H]2CN(Cc3cccnc3)[C@@H]3COC[C@@H]32)cs1 | -14.2
Cc1ccc(O[C@@H]2C[C@H]3CN(C(=O)Cc4ccccn4)CCN3C2)cc1 | -77.2
CCn1nc(C)c(CN2CCNCC2)c1C | -86.35
Cc1nnc(N2CCNCC2)c(C(N)=O)c1C | -11.3
CC(C)(C)n1cc(C(=O)NCCCn2ccnc2)c2cccnc21 | -3.93
OCCN1CCCC(c2cccc(-c3ccccc3F)n2)C1 (stereo unspecified) | 83.4
Cc1cccc(CN2CC[C@@H]3[C@@H]2CCN3C(=O)c2cnoc2C)n1 | -26.9
Fc1cnc(N2CCN3C[C@H](Oc4cccnc4)C[C@H]3C2)nc1 | -61.4
CCN(CC1CCCN(CCc2cccc(OC)c2)C1)C(=O)CN(C)C (stereo unspecified) | 83.3
O=C(Cc1ccc(O)c(F)c1)N1CCN(CC2CC2)[C@@H]2CS(=O)(=O)C[C@@H]21 | -78.4
CCN1CCCC1CN(CCN(C)C)S(=O)(=O)c1ccccc1C#N (stereo unspecified) | 79.6
O=C(c1ccco1)N1C[C@H]2CCCN(Cc3ccncc3)[C@H]2C1 | -19.6
Cc1nc(NCc2ccco2)nc2c1COCC21CCNC1 (stereo unspecified) | 21.7
Cn1cc(CN2CCC[C@]3(C[C@H](Oc4ccccn4)CO3)C2)cn1 | -23.8
CN1CC=C(c2noc(CCC(=O)N3CCCC3)n2)CC1 | -71.4
Cc1cc(Br)cnc1NCCN1CCC(N(C)C)CC1 | 89.1

SMILES | INHIBITION [%]
N#Cc1ccc(C(=O)NS(=O)(=O)c2ccc(C#N)c(Cl)c2)cc1 | -1
Cc1cccc2c1ccn2CC(=O)NC[C@@H]1CCCN2CCCC[C@H]12 | 70.9
CC[C@@H]1N(Cc2ccccn2)CCC[C@]12CCC(=O)N2CCOC | -116
Cc1nc(C2CCNCC2)cc(N(C)Cc2cc3cc(F)ccc3[nH]2)n1 | 75.9
Cc1noc(C)c1CN1CC[C@@H]2O[C@H](COCC(C)C)CC[C@@H]21 | -31.3
CO[C@H]1CCN(S(=O)(=O)N(C)C)[C@@H]2CN(Cc3cccnc3)C[C@H]12 | -7.26
COc1cc(N2C[C@H]3CCN(CCN4CCCC4)C[C@H]3C2)ncn1 | -52.5
c1cnc(N2CCOCC3(CN(Cc4cc[nH]n4)CCO3)C2)nc1 (stereo unspecified) | -54.7
CN1CC[C@H](N(Cc2ccccc2)CC2CC2)C[C@H](O)C1 | 80.8
CC(=O)N1CCC2(CCN(CC(C)C)C2)C1 (stereo unspecified) | -17.7
CCCc1nc(N2CCCN3CCC[C@H]3C2)c2cnn(C)c2n1 | -7.45
c1ccc(Oc2nccc3occc23)c(CN2CCCCC2)c1 | 72.9
O=C([C@@H]1CC[C@@H]2[C@@H](CCN2Cc2ccncc2)O1)N1CCCCO1 | -84.8
CCC(NCc1cccc(Cl)c1)c1ccccc1OCC(=O)NC (stereo unspecified) | 82.8
O=C(Cc1csc(-c2ccco2)n1)N1CCN(CCO)CC1 | -30.8
Cc1nn(C)c(N(C)C)c1CNC(C)Cc1c(F)cccc1F (stereo unspecified) | -5.23
CN(C)C[C@]12COC[C@H]1CN(Cc1ccccn1)C2 | -39.8
CC(C)N1CCO[C@H]2CN(C(=O)c3ccncc3F)C[C@H]21 | -88.4
Cn1ccnc1CN1CCN2C[C@H](OCc3cccnc3)C[C@H]2C1 | -52.6
COc1ccc(CN2C[C@@H]3COC[C@@H](N4CCN(C)CC4)[C@@H]3C2)cc1 | 73.9
CN1CCCC(c2cccc(-c3cccc(F)c3)n2)C1 (stereo unspecified) | 74
O=C1CSC(c2ccc3c(c2)OCO3)c2cn[nH]c2N1 (stereo unspecified) | -10.6
Cc1oc(-c2ccco2)nc1CC(=O)N1CCN(CC(C)(C)O)CC1 | -109
CCc1ccc(CN(C)c2ccc(-c3nc(COC)no3)cn2)nc1 | 78.4
CN1CCc2c(CNC(=O)c3nccn3C)cncc2C1 | -77.8

SMILES | INHIBITION [%]
Fc1cccc(CN2CCOCC3(CCN(C4CCOCC4)C3)C2)c1 (stereo unspecified) | 78.2
Cc1cccc(CN2C[C@@H](NC(=O)C3CCC3)[C@H]3COC[C@H]32)n1 | -50.1
O=C(C1CCC1)N1CCC2(CCNCC2)C1 | -39.1
Cc1nn(CCNC(C)Cn2ccnc2)c(C)c1Cl (stereo unspecified) | 0.358
Cc1noc(C)c1CN1C[C@H]2CNC[C@H]2C1 | 9.33
N#CC1(C(=O)NCC2CCC3(CCNCC3)O2)CC1 (stereo unspecified) | 22.6
Cc1nocc1C(=O)N1CCOC2(COCCN(C(C)C)C2)C1 (stereo unspecified) | -62.3
c1cncc(O[C@@H]2CC[C@H]3[C@H]2OCCN3C2CCCC2)c1 | -118
O=C1O[C@@H]2CN(Cc3ccsc3)C[C@@H]2N1Cc1ccccn1 | -67.9
CCNC(=O)CN1CCSC2(CCCCC2)C1 | -49.4
COc1ccc(F)cc1C(=O)C1CCCN(Cc2cnc(C)s2)C1 (stereo unspecified) | -29
O=C1N(Cc2ccccn2)C[C@H]2CN(C3CCOCC3)CCN12 | -92.3
c1cncc(CN2CCC3(COCCN(C4CCOCC4)C3)C2)c1 (stereo unspecified) | -42
N#Cc1cccc(CN2CCO[C@@H]3CNC[C@@H]32)c1 | -52.7
CCOc1ccc(C2SCC(=O)Nc3c2c(=O)[nH]n3C(CC)CC)cc1 (stereo unspecified) | -144
Cc1ccc([C@]2(O)CC[C@H]3CN(Cc4cc(C)c(O)c(C)c4)C[C@H]32)nc1 | 74.6
NCC1(c2cccc(F)c2)CCOCC1 | 2.49
Cc1ccc2c(c1)C1(CCNCC1)CC2NC1CC1 (stereo unspecified) | 74.6
O=C(Nc1ccccc1)C1=NOC2(CCNCC2)C1 | -53.9
c1ccc(Sc2ccc3c(c2)OCO3)c(CNC2=NCCN2)c1 | 83.7
CC(Nc1nc(-c2ccccc2)nc2c1CCNCC2)c1cccnc1 (stereo unspecified) | 90.9
OCCN1CCC2(CC1)CC(NCc1ccccn1)c1ccccc1O2 (stereo unspecified) | 70.8
CCOC(=O)[C@@H]1[C@@H](c2ccccc2)CN2CCN(S(C)(=O)=O)C[C@H]12 | -73.1
CN1CCN([C@H]2COC[C@@H]3CN(Cc4cccnc4)C[C@@H]32)CC1 | -11.2
COc1ncccc1CN1C[C@@H]2COC[C@]2(COCC2CC2)C1 | 33.8

SMILES | INHIBITION [%]
CC(NCCN1CCC(N(C)C)CC1)c1ccc(Cl)s1 (stereo unspecified) | 75.4
Cc1nc2c(c(NCc3ccc(-c4ccccn4)s3)n1)CCNCC2 | 73.6
Cc1c(C2SCC(=O)Nc3c2c(O)nn3C2CCCC2)cnn1C (stereo unspecified) | -70.4
Cc1csc(CN2CC[C@H]3C[C@H](c4ccncn4)O[C@@H]3C2)n1 | -50.8
O[C@]12CCNC[C@H]1CN(c1nccc3ccccc13)CC2 | -5.03
Cn1cc(C2SCC(=O)Nc3c2cnn3C(C)(C)C)cn1 (stereo unspecified) | -6.82
COc1ccc(-c2ccccc2CCN)c(OC)c1 | 81.6
COc1cc(CNCC(O)c2cccc(F)c2)cc2c1OCO2 (stereo unspecified) | 92.4
CC(C)CN1CCNC(=O)C12CCN(C(=O)c1ccccn1)CC2 | -97.5
COc1c(CNCCc2c[nH]c3cc(F)ccc23)c(C)nn1C | 50
CN1CCN(Cc2cccnc2)C(=O)C12CCN(S(C)(=O)=O)CC2 | -18.9
COc1cccc(CC(=O)N2CCCSCC2CN2CCCC2)c1 (stereo unspecified) | 54.7
Cc1nc(CN2CCO[C@H]3CN(C(=O)Cc4cccs4)C[C@H]32)cs1 | -65.8
Cc1n[nH]c2c1C(c1cnn(C)c1)SCC(=O)N2 (stereo unspecified) | -51.7
CN1CCN(Cc2ccccc2Oc2nccc3occc23)CC1 | 77.4
Fc1cccnc1O[C@@H]1CN(Cc2ccco2)[C@@H]2CCCO[C@@H]21 | -48.2
O=C(NCc1ccncc1)C1=NOC2(CCCNC2)C1 (stereo unspecified) | -6.12
CC(C)(C)n1cc(C2=CCN(CCN3CCCCCC3)CC2)cn1 | 71.5
Cc1csc(C2(NCC(O)COC(C)C)CCCC2)n1 (stereo unspecified) | -14.1
CCN1C[C@H]2[C@@H](C1)N(C(=O)Cc1ccsc1)CC[C@H]2OC | -31.1
CCCN(CC)c1cc(C2CCNCC2)nc(C)n1 | -70.1
Cc1ccc(N2CCO[C@H]3CN(CC4CC4)C[C@H]32)nn1 | -15.6
O=C(N[C@H]1CN[C@H]2CCCO[C@H]21)c1ccno1 | -87.2
NCCC(Cc1ccccc1)c1ccco1 (stereo unspecified) | 84.1
Cc1ccc(N2CCO[C@H]3CN(Cc4ccoc4)C[C@H]32)nn1 | -106

SMILES | INHIBITION [%]
Cn1cccc1C(=O)N1CCN2C[C@H](Oc3cccnc3)C[C@H]2C1 | 30.4
CC(C)(C)n1cc(C2=CCN(CCNC(=O)c3ccccc3)CC2)cn1 | 19.4
O=C(c1c[nH]cn1)N1CCC(F)(F)C2(CCN(c3cccc(F)c3)C2)C1 (stereo unspecified) | 86.2
Cc1nn(-c2ncccn2)c2c1C(c1cnn(C)c1)SCC(=O)N2 (stereo unspecified) | -15
CC(Cn1cccn1)NCc1ccc(Cl)s1 (stereo unspecified) | -30.2
COC(=O)NCC(=O)NCC(C)(C)c1cccc(Br)c1 | 84.6
CCCOc1ccc2ccccc2c1CN1CC[C@@]2(O)CCNC[C@H]2C1 | 93.2
Cc1noc(C)c1CN1CCN(C)c2ncccc2C1 | -31.9
CO[C@@H]1CC[C@H]2[C@H]1OCCN2Cc1ccccn1 | -64.6
CC(CNC(=O)c1cc(Cl)ccc1I)N1CCCC1 (stereo unspecified) | 71.1
COc1cccc(C2=CCN(CCN3CCCC3=O)CC2)c1 | 12.8
Cc1cccc(-c2ncc(CNC(C)Cc3ccncc3)cn2)c1 (stereo unspecified) | -115
COc1nc(N2CCNCC2)ncc1Br | 23.8
Cc1ccc(CCN[C@@H]2c3ccccc3C3(CCNCC3)[C@H]2O)s1 | 87.1
CCCc1nc(CNC(C)Cn2cccn2)cs1 (stereo unspecified) | -91.5
COc1ccc(Cl)cc1CC(=O)N1CCN(CCO)CC1 | -118
Fc1cnc(N2CCN3C[C@H](Oc4cncnc4)C[C@H]3C2)nc1 | -74.8
CCN1CCc2c(cccc2NC(=O)N(C)C2CCSC2)C1 (stereo unspecified) | -40.2
CCN(CC)C(=O)c1ccc(NC(=O)CNc2ccc(F)cc2Cl)cc1 | -91.8
COC1CCC[C@@H]2CN(Cc3csc(C)n3)C[C@H]12 (stereo partly specified) | 24.8
O[C@@]1(CNCCCOc2cccnc2)CCCN2CCCC[C@@H]21 | -36.8
